Test results taken from PubChem BioAssay (Tox21).
“And” between values parts separate entries of the source, which are not always exact repeats. Equal values may be shown once. Records with an inconclusive call do not appear. More than one record can exist for a structure, and the calls need not agree. The source made the active and inactive calls. Unless noted, calls follow the shape of the dose curve; as a rule, active = well fitted curve in the direction sought with a large enough effect in the repeat runs; inconclusive = weak or mixed curves; inactive = no such curve, though single readings can be large; an effect the other way counts as inactive or inconclusive.

Assay: qHTS assay for small molecule disruptors of the mitochondrial membrane potential - cell viability (AID 720634; calls by dose curve;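 also: human HepG2 liver cancer cells; nearly all actives have a fitted effect of over 20% in size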)
Details: HepG2 viability, ATP luminescence (CellTiter-Glo), 1 h; series mostly up to 83.2 µM; activity change, negative = cytotoxicity: at the top concentration
Outline: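 Same-well counter-screen: following the MMP dye addition, CellTiter-Glo was added to 1 hr compound-treated HepG2 cells and luminescence read after 30 min at room temperature.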
% is scaled to controls: 0 for no effect and ±100 for the full control effect.

Compound | activity change, negative = cytotoxicity | Potency
C/C=C/C=C/CCCCCCCO | -17.8% (inactive) | –
Cc1cc(OI)c(C(C)C)cc1-c1cc(C(C)C)c(OI)cc1C | 17.2% (inactive) | –
CCCCC1C(=O)N(c2ccccc2)N(c2ccc(O)cc2)C1=O (stereo unspecified) | 14% [at 39.1 µM] (inactive) | –
CC(C)(C)CC(C)(C)c1ccc(OCCO)cc1 | -12% (inactive) | –
CO[C@H]1C=CO[C@@]2(C)Oc3c(C)c(O)c4c(O)c(c5c(c4c3C2=O)=NC2(CCN(CC(C)C)CC2)N=5)NC(=O)/C(C)=C\C=C/[C@H](C)[C@H](O)[C@@H](C)[C@@H](O)[C@@H](C)[C@H](OC(C)=O)[C@@H]1C | – | inactive
C[N+](C)(C)CCOC(N)=O | -9.1% (inactive) | –
CN1CCN(CCCN2c3ccccc3Sc3ccc(S(=O)(=O)N(C)C)cc32)CC1 | -3.95% [at 39.1 µM] (inactive) | –
CCOC(=O)[C@@H](C)Oc1ccc(Oc2nc3ccc(Cl)cc3o2)cc1 | -4.3% (inactive) | –
CC(=O)[C@H]1CC[C@H]2[C@@H]3C[C@H](C)C4=CC(=O)CC[C@]4(C)[C@H]3[C@@H](O)C[C@]12C | -3.8% [at 39.1 µM] (inactive) | –
CNCCCC1c2ccccc2C=Cc2ccccc21 | -9.11% [at 39.1 µM] (inactive) | –
CCc1c2c(nc3ccc(OC(=O)N4CCC(N5CCCCC5)CC4)cc13)-c1cc3c(c(=O)n1C2)COC(=O)[C@]3(O)CC | 33.9% (inactive) | –
CC(=O)CC(c1ccc([N+](=O)[O-])cc1)c1c(O)c2ccccc2oc1=O (stereo unspecified) | -7.11% [at 39.1 µM] (inactive) | –
CC[C@@H]([C@H](C)O)n1ncn(-c2ccc(N3CCN(c4ccc(OC[C@@H]5CO[C@@](Cn6cncn6)(c6ccc(F)cc6F)C5)cc4)CC3)cc2)c1=O | -7.43% (inactive) | –
CCn1nc(C)c2c1C(=O)NCC(c1ccc(O)cc1)=N2 | 12.8% (inactive) | –
CCn1cc(C(=O)O)c(=O)c2cc(F)c(N3CCNCC3)nc21 | -8.21% [at 39.1 µM] (inactive) | –
CNC(=S)NC | 7.26% (inactive) | –
CCCCOC(=O)CCS | 7.84% (inactive) | –

Assay: qHTS assay for small molecule disruptors of the mitochondrial membrane potential (AID 720635); also: potency is read from the fitted curve at half-maximal effect
Details: HepG2 mitochondrial membrane potential, Mito-MPS dye ratio; series mostly up to 83.2 µM; ratio activity, negative = MMP loss: at the top concentration
Outline: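 HepG2 cells (2,000/well) attached overnight at 37C, then took compound for 1 hr at 37C, 5% CO2. Mito-MPS dye was added for 30 min; fluorescence was read at 490/535 nm (monomers) and 540/590 nm (aggregates).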

Compound | Potency | ratio activity, negative = MMP loss
CC(C)(C)CC(C)(C)c1ccc(OCCO)cc1 | 60.8 µM (active) | –
CCCCC/C(=C\c1ccccc1)CO | 30.3 µM (active) | –
C[N+](C)(C)CCOC(N)=O | – | -2.99% (inactive)
CCCCCC=CCC=CCCCCCCCC(=O)OCC | – | 21.2% (inactive)
Cc1cc(O)c(C(C)C)cc1Cl | inactive and 4.33 µM (active) | –
CCC(Cc1ccccc1)(C(=O)c1ccc(N2CCOCC2)cc1)N(C)C (stereo unspecified) | 30.6 µM (active) | –
CCOC(=O)[C@@H](C)Oc1ccc(Oc2nc3ccc(Cl)cc3o2)cc1 | – | -22.5% (inactive)
CCc1c2c(nc3ccc(OC(=O)N4CCC(N5CCCCC5)CC4)cc13)-c1cc3c(c(=O)n1C2)COC(=O)[C@]3(O)CC | 11.9 µM (active) | –
CC(=O)CC(c1ccc([N+](=O)[O-])cc1)c1c(O)c2ccccc2oc1=O (stereo unspecified) | 7.17 µM (active) | –
CCC(C(=O)OCCN(CC)CC)c1ccccc1 (stereo unspecified) | – | 17.9% (inactive)
Fc1c(F)c(F)c(Br)c(F)c1F | – | 3.8% (inactive)
N#C/C(=C1\SCC(c2ccccc2Cl)S1)n1ccnc1 (stereo unspecified) | – | 14.3% (inactive)
COC(=O)Nc1nc2ccc(C(=O)c3cccs3)cc2[nH]1 | 2.37 µM (active) | –
CCCCCCCCCCCC[N+](C)(C)CC(=O)[O-] | – | 13.6% (inactive)
O=C(Nc1ccc([N+](=O)[O-])cc1)Nc1ccc([N+](=O)[O-])cc1 | 0.422 µM (active) | –

Assay: qHTS assay to test for compound auto fluorescence at 590 nm (red) in HepG2 cells (AID 720674)
Details: HepG2 autofluorescence, red 540/590 nm, 1 h; series mostly up to 91.3 µM; fluorescence, relative to Rose Bengal: at the top concentration
Outline: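 Rose Bengal sodium served as the red fluorophore standard. HepG2 monolayers (overnight attachment, MEM with 10% FBS) were exposed to test compounds for 1 hr at 37 C and read at Ex 540/Em 590 nm.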

Compound | fluorescence, relative to Rose Bengal | outcome
C/C=C/C=C/CCCCCCCO | -0.109% (inactive) | –
Cc1cc(OI)c(C(C)C)cc1-c1cc(C(C)C)c(OI)cc1C | 0.641% [at 46 µM] (inactive) | –
CCCCN(CCCC)CCCOC(=O)c1ccc(N)cc1 | -0.556% [at 18.6 µM] (inactive) | –
CCCCC1C(=O)N(c2ccccc2)N(c2ccc(O)cc2)C1=O (stereo unspecified) | -0.0374% [at 18.6 µM] (inactive) | –
CC(C)(C)CC(C)(C)c1ccc(OCCO)cc1 | – | inactive
CC(C)(C)C(=O)O | -0.138% (inactive) | –
CCCCC/C(=C\c1ccccc1)CO | 0.0353% [at 95.7 µM] (inactive) | –
C[N+]1(C)CCC(=C(c2ccccc2)c2ccccc2)CC1 | -0.257% [at 18.6 µM] (inactive) | –
CO[C@H]1C=CO[C@@]2(C)Oc3c(C)c(O)c4c(O)c(c5c(c4c3C2=O)=NC2(CCN(CC(C)C)CC2)N=5)NC(=O)/C(C)=C\C=C/[C@H](C)[C@H](O)[C@@H](C)[C@@H](O)[C@@H](C)[C@H](OC(C)=O)[C@@H]1C | – | inactive
CCC(C)=O | -0.578% (inactive) | –
C[N+](C)(C)CCOC(N)=O | -0.438% [at 46 µM] (inactive) | –
CN1CCN(CCCN2c3ccccc3Sc3ccc(S(=O)(=O)N(C)C)cc32)CC1 | -0.708% [at 18.6 µM] (inactive) | –
CCCCCC=CCC=CCCCCCCCC(=O)OCC | -0.567% [at 46 µM] (inactive) | –
Cc1cc(O)c(C(C)C)cc1Cl | – | inactive
CCC(Cc1ccccc1)(C(=O)c1ccc(N2CCOCC2)cc1)N(C)C (stereo unspecified) | -0.494% (inactive) | –
CCOC(=O)[C@@H](C)Oc1ccc(Oc2nc3ccc(Cl)cc3o2)cc1 | 0.0747% (inactive) | –
CC(=O)[C@H]1CC[C@H]2[C@@H]3C[C@H](C)C4=CC(=O)CC[C@]4(C)[C@H]3[C@@H](O)C[C@]12C | 0.133% [at 18.6 µM] (inactive) | –

Compound | fluorescence, relative to Rose Bengal | outcome
CNCCCC1c2ccccc2C=Cc2ccccc21 | -0.202% [at 18.6 µM] (inactive) | –
CCc1c2c(nc3ccc(OC(=O)N4CCC(N5CCCCC5)CC4)cc13)-c1cc3c(c(=O)n1C2)COC(=O)[C@]3(O)CC | -0.117% [at 46 µM] (inactive) | –
CC(=O)CC(c1ccc([N+](=O)[O-])cc1)c1c(O)c2ccccc2oc1=O (stereo unspecified) | -0.182% [at 18.6 µM] (inactive) | –
CC(C)(CCl)c1ccccc1 | 0.033% (inactive) | –
CCC(C(=O)OCCN(CC)CC)c1ccccc1 (stereo unspecified) | -0.077% [at 46 µM] (inactive) | –
CCOC(=O)c1ccccc1C | -0.0144% (inactive) | –
CC1CC(=O)NN=C1c1ccc(NCC(C)(C)NCC(O)COc2cc(Cl)ccc2C#N)cc1 (stereo unspecified) | -0.446% [at 46 µM] (inactive) | –
CCn1cc(C(=O)O)c(=O)c2cc(F)c(N3CCNCC3)nc21 | 0.819% [at 18.6 µM] (inactive) | –
CNC(=S)NC | 0.192% (inactive) | –
CCCCOC(=O)CCS | -0.181% (inactive) | –
N#C/C(=C1\SCC(c2ccccc2Cl)S1)n1ccnc1 (stereo unspecified) | -0.125% [at 46 µM] (inactive) | –
O=S(=O)(c1ccccc1)c1ccc(Cl)cc1 | 0.0725% (inactive) | –
CC(C)OCC1CO1 (stereo unspecified) | -0.0861% (inactive) | –
c1cnc2c(n1)CCCC2 | -0.188% (inactive) | –
COC(=O)Nc1nc2ccc(C(=O)c3cccs3)cc2[nH]1 | 0.0234% [at 46 µM] (inactive) | –
CCCCCCCCCCCC[N+](C)(C)CC(=O)[O-] | 0.0781% (inactive) | –
O=C(Nc1ccc([N+](=O)[O-])cc1)Nc1ccc([N+](=O)[O-])cc1 | -0.333% [at 46 µM] (inactive) | –
